# Laboratory results from PMC4336329 (PLoS ONE, 2015).
# The campaign covered roughly 310,000 compounds. About 14,000 (4.5%) showed an effect of 50% or more. Effects have a minus sign here. The full list was thinned out, with strong results kept by preference.
# Biological target: human ether-à-go-go-related gene (hERG) potassium channel (human, UniProt Q12809)
# Assay: primary screen, population patch clamp on CHO cells stably expressing hERG; higher = less effect of the substance
# 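Further: peak tail current of the secondary pulse compared with the same well before compound.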
# Chain of human ether-à-go-go-related gene (hERG) potassium channel (Q12809 whole entry, looked up): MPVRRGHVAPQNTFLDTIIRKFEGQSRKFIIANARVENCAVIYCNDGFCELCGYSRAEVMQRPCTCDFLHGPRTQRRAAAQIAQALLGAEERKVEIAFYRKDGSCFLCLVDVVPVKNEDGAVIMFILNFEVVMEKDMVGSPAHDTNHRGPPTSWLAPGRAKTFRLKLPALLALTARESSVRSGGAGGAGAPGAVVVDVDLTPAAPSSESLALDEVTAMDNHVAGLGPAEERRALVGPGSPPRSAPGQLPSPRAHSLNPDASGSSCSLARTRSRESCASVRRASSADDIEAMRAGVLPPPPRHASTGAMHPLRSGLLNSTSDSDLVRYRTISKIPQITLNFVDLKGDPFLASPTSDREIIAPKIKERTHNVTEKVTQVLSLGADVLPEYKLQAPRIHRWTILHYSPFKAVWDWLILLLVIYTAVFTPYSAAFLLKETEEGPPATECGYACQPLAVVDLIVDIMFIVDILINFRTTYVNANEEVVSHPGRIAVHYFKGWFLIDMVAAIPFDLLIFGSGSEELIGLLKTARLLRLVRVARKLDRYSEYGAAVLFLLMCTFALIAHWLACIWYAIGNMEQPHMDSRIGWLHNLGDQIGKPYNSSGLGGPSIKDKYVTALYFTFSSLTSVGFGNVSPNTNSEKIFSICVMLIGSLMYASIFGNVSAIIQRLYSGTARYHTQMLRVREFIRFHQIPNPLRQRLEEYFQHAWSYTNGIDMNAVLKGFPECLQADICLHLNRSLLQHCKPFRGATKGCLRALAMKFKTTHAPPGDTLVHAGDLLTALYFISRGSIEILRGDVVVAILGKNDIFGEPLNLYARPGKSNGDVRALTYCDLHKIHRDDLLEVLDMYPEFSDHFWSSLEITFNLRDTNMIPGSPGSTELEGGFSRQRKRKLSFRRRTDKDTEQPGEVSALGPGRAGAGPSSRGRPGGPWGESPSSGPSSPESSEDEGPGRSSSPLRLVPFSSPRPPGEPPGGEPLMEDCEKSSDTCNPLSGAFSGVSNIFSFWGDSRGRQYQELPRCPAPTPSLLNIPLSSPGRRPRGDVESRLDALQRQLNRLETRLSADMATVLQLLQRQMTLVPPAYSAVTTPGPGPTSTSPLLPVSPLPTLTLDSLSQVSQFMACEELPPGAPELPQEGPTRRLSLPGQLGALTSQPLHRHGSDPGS
row,Compound,"hERG current change (%, negative = inhibition) at 10uM [%]"
1,Cl.O=C(c1coc2ccc(O)c(CN3CCOCC3)c12)C1CC1,12.3
2,CCN1CCN(C(=S)Nc2ccc3nc4n(c(=O)c3c2)CCCCC4)CC1,1.83
3,CCCC(=O)NC(C)c1nc2ccccc2n1C(C)C (stereo not shown),8.05
4,Cc1ccc(CNC(=O)Cn2cnc(S(=O)(=O)N3CCCCC3)c2)o1,-2.35
5,CCCCOC(=O)c1ccc(NC(C)=O)cc1,-11.2
6,Cn1nc([N+](=O)[O-])nc1Sc1cccc2cccnc12,13.9
7,CCC(=O)N(C)CCc1cc2c(c(OC)c1/C=N/Nc1ccc(C(=O)O)cc1)OCO2,-1.63
8,COc1ccc(NC(=O)c2cccc(S(=O)(=O)N3CCCC3)c2)cc1OC,-4.78
9,COC(=O)CS(=O)(=O)c1cc(Br)cc2c1N(C(C)=O)CC2,5.36
10,C/C(=N/O)c1cc(C(C)(C)C)c(O)c(C(C)(C)C)c1,14.6
11,COc1ccc(C(CNC(=O)c2cc3ccccc3o2)N2CCCCC2)cc1 (stereo not shown),-51.6
12,COc1ccc(-c2ccc(=O)n(Cc3cccc([N+](=O)[O-])c3)n2)cc1,-21.2
13,COc1cc2c(cc1OC)C(C)NCC2.Cl (stereo not shown),14.1
14,Cc1cccc(NC(=O)CN2C(=O)N/C(=C\c3ccc(-c4cccc(C(=O)O)c4)o3)C2=O)c1,19.3
15,Cc1ccc(NC2CCCN(C(=O)c3ccoc3C)C2)cc1C (stereo not shown),-1.68
16,CC(C)(C)NC(=O)Cn1nnc(-c2cccs2)n1,-4.07
17,Br.CC(=O)c1ccc(N2Cc3ccccc3C3(CCOCC3)C2=N)cc1,-57.5
18,COCCn1c(SCC(=O)Nc2ccc(Cl)cn2)nnc1-c1ccncc1,-54.2
19,CCOC(=O)N1CCC(N(CCN(C)C)C(=S)Nc2cccc(C)c2)CC1,4.81
20,COc1ccc(C(=O)NC(=S)NNC(=O)c2ccccc2C)cc1,17.7
21,COc1cc(-c2noc(C)c2C#Cc2ccsc2)cc(OC)c1OC,10.8
22,COCc1cc(C)nc(SCC(=O)Nc2cccc(C)c2)c1C#N,14.2
23,COc1ccc2oc(C(=O)Nc3nccs3)c(C)c2c1,16.7
24,CC(=O)Nc1ccc2nc(CN3CCC(CO)(CCc4ccccc4)CC3)ccc2c1,-68.2
25,O=C(N/N=C\c1cccc(F)c1)c1ccc(Cn2cc(Br)c([N+](=O)[O-])n2)o1,-33.9
26,Cc1ccc(NC(=O)COC(=O)C2CC2(Cl)Cl)cc1C (stereo not shown),-4.06
27,Cl.O=C(O)C1=CCNCC1,17.6
28,O=C(Cn1nnc2ccccc21)c1ccc(Cl)cc1,-4.9

row,Compound,"hERG current change (%, negative = inhibition) at 10uM [%]"
1,O=C(NNC(=S)NC(=O)c1ccccc1[N+](=O)[O-])c1ccccc1Cl,6.38
2,Cc1cc(NC(=O)CCC(=O)N(Cc2ccccc2)C2(C(=O)NC3CCCCC3)CCCC2)no1,21.1
3,Cc1cc(S(=O)(=O)N2CCCC(C)C2)ccc1-n1cnnn1 (stereo not shown),5.72
4,OCC1(CCOc2ccccc2)CCN(Cc2nc3ccc(F)cc3[nH]2)CC1,-55
5,Cc1cc(C)cc(OCC(=O)NNC(=O)CCN2C(=O)c3ccccc3C2=O)c1,-14.8
6,CCCOc1cccc(C(=O)NC(=S)Nc2ccc(N3CCN(C)CC3)cc2)c1,1.67
7,Br.CCCCn1c(=N)n(CC(=O)c2ccco2)c2ccccc21,-41.8
8,Cn1ncc(Oc2ccc([N+](=O)[O-])cc2)c(Cl)c1=O,-71.2
9,Cc1ccc(-n2c(=O)[nH]c3c(C(N)=O)nc(CC(C)C)nc32)cc1,4.8
10,CCCCc1cc(=O)oc2cc(C)cc(OC(C)C(=O)NCc3ccncc3)c12 (stereo not shown),-36
11,CC1CCN(CCNC(=O)c2ccc3c(=O)n(Cc4ccc(Cl)cc4)c(=S)[nH]c3c2)CC1,-15.8
12,Cc1ccc(S(=O)(=O)Oc2ccc(C(c3c(C)[nH][nH]c3=O)c3c(C)[nH][nH]c3=O)cc2)cc1,-1.83
13,Cc1nn(-c2cc(N3CCNCC3)ccc2[N+](=O)[O-])c(=O)c2ccccc12,-11.4
14,O=C(CSc1nnc(-c2ccccc2F)o1)N1CCNC1=O,-32.1
15,CCOC(=O)N1CCN(c2c(NCc3ccc(Cl)cc3)c(=O)c2=O)CC1,-17
16,Cc1nn(-c2nc3ccccc3s2)c(N)c1Sc1ccc(F)cc1,7.4
17,CCSc1nc(-c2ccccc2)nc2c1CCCC2,7.26
18,Clc1ccc(SCCOCCN2CCOCC2)cc1.O=C(O)C(=O)O,1.54
19,O=C(Cc1ccccc1[N+](=O)[O-])OCC(=O)N1CCN(c2ccccc2)CC1,-6.16
20,CCCCCCOC(=O)C(C#N)c1nc2ccccc2nc1N1CCN(C)CC1 (stereo not shown),-74.7
21,O=C(NCCc1cccc(Cl)c1)c1cccc([N+](=O)[O-])c1,-15.7
22,O=C1N=C(N2CCN(c3ccccc3)CC2)S/C1=C/c1ccco1,-53.8
23,Cc1ccc(S(=O)(=O)N(CC(=O)N2CCOCC2)C2CCCCC2)cc1,-23.3
24,O=C(COCC(=O)N/N=C/c1ccccc1F)N/N=C/c1ccccc1F,-54.8
25,O=C(NCCc1c[nH]c2ccccc12)/C(=C/c1cccnc1)NC(=O)c1cccs1,-19.1
26,COC(=O)c1ccc(-c2noc(CN(Cc3ccncc3)CC3CCCO3)n2)cc1 (stereo not shown),-28.5
27,O=C1CCN(CCc2ccccc2)CCN1CCSc1ccccc1,-76.4
